High-throughput results as filed in PubChem.
A selection: hits, their analogues and other compounds. The true share with any hit is near 2%.
COUP-TFII inh: NR2F2 transcriptional activity inhibitors, primary screen, cell-based, luciferase reporter, HEK293T, luminescence; inhibition, % at 8.6 µM; HEK293T NGFI-A luciferase reporter; 370,000 compounds, 0.7% hits; AID 686940, 2013;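 active = inhibition above a per-plate cutoff, mean inhibition of test wells between control levels plus 3 SD, cut at about 38% in these data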;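 note: cells cotransfected with COUP-TFII expression vector driving the NGFI-A reporter; 0% = median of COUP-TF2 test wells and 100% = reporter-only cells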
Target sequence (P24468 whole entry, looked up): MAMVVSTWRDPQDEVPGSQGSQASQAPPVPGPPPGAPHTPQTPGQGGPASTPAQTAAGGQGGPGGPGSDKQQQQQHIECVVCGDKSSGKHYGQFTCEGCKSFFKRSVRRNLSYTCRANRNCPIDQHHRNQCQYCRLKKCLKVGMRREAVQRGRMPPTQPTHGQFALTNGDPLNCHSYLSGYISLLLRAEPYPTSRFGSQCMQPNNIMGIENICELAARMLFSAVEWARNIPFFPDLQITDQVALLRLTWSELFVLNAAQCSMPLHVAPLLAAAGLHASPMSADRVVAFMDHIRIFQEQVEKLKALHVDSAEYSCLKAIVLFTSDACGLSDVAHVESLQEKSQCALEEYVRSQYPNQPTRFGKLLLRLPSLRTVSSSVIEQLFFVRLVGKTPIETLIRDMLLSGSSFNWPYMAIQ
Gli-Sufu antag: Gli-Sufu pathway antagonists, primary screen, luciferase luminescence, Sufu-KO-LIGHT cells, uHTS. Sufu-KO-LIGHT fibroblasts, Gli luciferase reporter luminescence. inhibition, % at 5 µM. 340,000 compounds, 0.74% hits;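 active = inhibition above about 55%, limit read from the data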;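 note: 0% = DMSO-treated cells and 100% = wells with medium but no cells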
Jurkat NFkB inh: inhibitors of induced NF-kB luciferase reporter, primary screen, TCR NF-kB activation inhibitor project, cell-based, luminescence, uHTS | Jurkat, PMA/ionomycin-induced NF-kB luciferase reporter | inhibition, % at 4 µM | 330,000 compounds, 0.53% hits | AID 435003, 2010; in the data active = inhibition above about 50%
GalR3 antagonist: GalR3 antagonists in HEK293 cells, primary screen, cell-based, fluorescence readout; HEK293 GalR3-CNG cAMP membrane potential fluorescence; galR3 body fused to GalR1 C-terminus; inhibition, % at 3 µM; 360,000 compounds, 0.44% hits;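 active = inhibition above the screen-wide average plus 3 SD, cut at about 13% in these data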;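 note: forskolin and galanin both at EC90 stimulate the cells; cAMP rise reported by CNG channel membrane potential dye signal; 0% = forskolin plus galanin with DMSO and 100% = forskolin alone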
Target sequence (O60755 1-299 limits assumed): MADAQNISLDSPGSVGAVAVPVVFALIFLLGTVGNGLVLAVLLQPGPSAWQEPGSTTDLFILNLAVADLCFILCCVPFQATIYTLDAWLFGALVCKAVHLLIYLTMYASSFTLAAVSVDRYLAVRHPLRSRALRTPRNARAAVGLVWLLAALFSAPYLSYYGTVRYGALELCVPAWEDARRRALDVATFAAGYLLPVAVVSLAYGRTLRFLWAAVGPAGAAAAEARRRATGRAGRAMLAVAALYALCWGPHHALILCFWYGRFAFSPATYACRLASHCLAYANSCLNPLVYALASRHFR
697 NFkB inh: inhibitors of PMA/ionomycin-induced NF-kB reporter, 697 cells, primary screen, B-cell NF-kB inhibitor project, cell-based, luminescence, uHTS. AID 435022, 2010. 697 B-cell NF-kB luciferase reporter, 16 h. inhibition, % at 4 µM. 330,000 compounds, 0.33% hits; in the data active = inhibition above about 35%
Jurkat NFkB conf: PMA/ionomycin-induced NF-kB reporter inhibitors, Jurkat retest, confirmation, T-cell NF-kB inhibitor project, cell-based, luminescence, single concentration; shares compounds with Jurkat NFkB inh; Jurkat NF-kB luciferase, 16 h; inhibition, % at 4 µM; 2,700 compounds, 27% hits;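 active = inhibition reaching about 45% at 4 µM in either replicate, limit read from the data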;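 note: plate controls were PMA/ionomycin stimulated DMSO wells for no effect and unstimulated DMSO wells for full effect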
697 NFkB conf: PMA/ionomycin-induced NF-kB reporter inhibitors, 697 retest, confirmation, B-cell NF-kB inhibitor project, cell-based, luminescence, single concentration; shares compounds with 697 NFkB inh; 2,000 compounds, 35% hits; 697 B-cell NF-kB luciferase, 16 h; inhibition, % at 4 µM; AID 449746, 2010; in the data active = inhibition mostly above about 28%, no sharp cut-off; inactive = mostly below about 22%
Gli antag conf: Gli-SUFU pathway antagonists, confirmation, single concentration, luciferase luminescence, Sufu-KO-LIGHT cells; shares compounds with Gli-Sufu antag; Gli luciferase reporter; inhibition, % at 5 µM; 2,500 compounds, 40% hits; AID 602428, 2012;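 active = mean inhibition at 5 µM reaching about 45%, limit read from the data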;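 note: plate controls were DMSO-treated cells for no effect and wells lacking cells for full effect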
SufuKO cytotox: cytotoxicity in Sufu-KO-LIGHT cells, confirmation, cytotoxicity control for Gli-SUFU antagonist project, cell-based, ATP luminescence, single concentration; shares compounds with Gli-Sufu antag; cytotoxicity, % at 5 µM; 2,500 compounds, 32% hits;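 active = mean cytotoxicity at 5 µM above about 25%, limit read from the data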;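 note: cells exposed to compound overnight for roughly 16 to 18 hours; plate controls were DMSO wells with cells for no effect and medium without cells for full effect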
Wnt3a cs: Wnt3a reporter signal inhibition, confirmation, counter-screen for Gli-SUFU antagonist project, Wnt-LIGHT cells, luminescence, single concentration. shares compounds with Gli-Sufu antag. Wnt3a-driven luciferase reporter. inhibition, % at 6.25 µM. 2,500 compounds, 20% hits. AID 651995, 2013;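 active = mean inhibition above about 25%, limit read from the data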
GalR3 antag conf: GalR3 antagonist hit confirmation, cell-based, fluorescence, triplicate | inhibition, % at 3 µM | AID 652245, 2013 | HEK293 GalR3 CNG cAMP biosensor, membrane potential fluorescence; galR3 fused to GalR1 carboxy tail; challenged with forskolin and galanin at EC90 | 1,600 compounds, 59% hits | shares compounds with GalR3 antagonist;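 active = inhibition above the primary screen's cutoff, the mean inhibition of all screened compounds plus 3 SD, cut at about 13% in these data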;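 note: 0% = forskolin plus galanin and 100% = forskolin alone with DMSO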
HEK-CNG parental: nonspecific cAMP agonists in parental HEK-CNG cells, counter-screen for GalR3 antagonist project, cell-based, fluorescence, high throughput; shares compounds with GalR3 antagonist; HEK293-CNG parental cells, cAMP membrane potential fluorescence; normalised: DMSO wells 0%, forskolin wells 100%; activation, % at 3 µM; 1,600 compounds, 10% hits; AID 652268, 2013; in the data active = activation above about 1.3%
VP16 Luc counter: Gal4-VP16 luciferase reporter inhibitors, counter-screen for COUP-TFII antagonist project, cell-based, luminescence, HEK293. AID 687007, 2013. 2,500 compounds, 25% hits. shares compounds with COUP-TFII inh. inhibition, % at 8.5 µM; in the data active = inhibition above about 13%
COUP-TFII conf: NR2F2 transcriptional activity inhibitors, confirmation, cell-based, luciferase reporter, HEK293, triplicate; shares compounds with COUP-TFII inh; inhibition, % at 8.5 µM; HEK293 NGFI-A luciferase reporter, luminescence; AID 687008, 2013; 2,500 compounds, 45% hits;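 active = mean inhibition over three repeats above a set limit taken from the earlier primary screen, cut at about 38% in these data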;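 note: 100% = cells given the luciferase reporter alone without the COUP-TF2 vector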
Active calls of the source: *; i = inactive; · = not tested or not shown.

SMILES	COUP-TFII inh	Gli-Sufu antag	Jurkat NFkB inh	GalR3 antagonist	697 NFkB inh	Jurkat NFkB conf	697 NFkB conf	VP16 Luc counter	COUP-TFII conf	others
CCCCCCCCCCCCCCCC[n+]1cccc2ccccc21	54*	89*	88*	-3	62*	88*	23*	15*	63*
CCOc1ccc(-n2c(-c3ccc(OC)cc3)c[n+]3c2CCCCC3)cc1	83*	87*	73*	56*	57*	58*	65*	20*	72*
COc1ccc(CNC(=O)CSc2nc3c([nH]2)c(=O)n(C)c(=O)n3C)cc1	7	·	·	·	·	·	·	·	·
Cc1ccc(C(=O)Nc2cnc3ccccc3c2)cc1	71*	-110	59*	-5	-304	73*	-222	24*	48*
Cc1cc(C(=O)NC2CCCc3c2cnn3-c2cccc(C)c2C)n(C)n1 (stereo not given)	67*	81*	72*	100*	77*	78*	96*	8	68*	GalR3 antag conf=105*;HEK-CNG parental=-1
COc1cc(SC)ccc1C(=O)Nc1nc2ccccc2[nH]1	100*	93*	99*	-11	92*	98*	98*	96*	108*
Cc1cc(CSc2ccccc2)ccc1NC(=O)c1ccc(CN2CCOCC2)cc1	63*	40	70*	106*	49*	73*	47*	3	61*	GalR3 antag conf=122*;HEK-CNG parental=-1
CC(Nc1ncnc2sccc12)c1ccccc1 (stereo not given)	60*	71*	61*	94*	43*	62*	60*	3	61*	GalR3 antag conf=105*;HEK-CNG parental=0
Cc1c(C(=O)Nc2ccc(F)cc2)oc2ccc(S(=O)(=O)N3CCC4(CC3)OCCO4)cc12	14	6	7	-3	-95	·	·	·	·
S=C(NCCCN1CCOCC1)N1CCN(c2nc(-c3ccc(Cl)cc3)cs2)CC1	58*	52	51*	20*	21	20	·	-2	28	Gli antag conf=37;SufuKO cytotox=17;Wnt3a cs=-81;GalR3 antag conf=6;HEK-CNG parental=-1
CC(=Nc1ccc(C)cc1C)c1sc2ccccc2c1O	-70	-153	-203	-5	-173	-40	·	·	·
Cc1ccc(CN2C3=NCCCN3c3ccccc32)cc1	-3	16	-9	-6	-38	·	·	·	·
Cc1csc2ncnc(NC3CCN(Cc4ccccc4)CC3)c12	59*	69*	68*	96*	-5	58*	·	7	59*	Gli antag conf=75*;SufuKO cytotox=22;Wnt3a cs=44*;GalR3 antag conf=108*;HEK-CNG parental=0
COc1ccccc1C(=O)Nc1nc2ccccc2[nH]1	98*	75*	91*	5	69*	93*	67*	87*	100*
CC(=O)c1ccc(NC(=O)c2noc3c2CCCCC3)cc1	-37	-120	-165	-3	-121	-96	·	·	·
COc1ccc(C[C@H](N)C(=O)N[C@H]2[C@@H](O)[C@H](n3cnc4c(N(C)C)ncnc43)O[C@@H]2CO)cc1	99*	90*	100*	·	-5	88*	·	48*	97*
CCCCCn1c2c(c(=N)c3ccccc31)CCC2	66*	84*	74*	6	35	47*	·	14*	54*
COC(=O)C1CN(Cc2ccccc2)CCS(=O)(=O)N1Cc1ccccc1 (stereo not given)	-13	·	·	·	·	·	·	·	·
O=C(NC1CCN(Cc2ccccc2)CC1)c1ccc(S(=O)(=O)NCc2ccco2)cc1	48*	54	51*	63*	-34	10	·	6	22	Gli antag conf=20;SufuKO cytotox=24;Wnt3a cs=-12;GalR3 antag conf=52*;HEK-CNG parental=0
COC(=O)c1ccc(NC(=O)C(=O)c2cccn2C)cc1	-29	-101	-170	·	-122	-105	·	·	·	GalR3 antag conf=0;HEK-CNG parental=0
CC(C)(C)c1ccc(C(=O)Nc2ccc(CC(=O)O)cc2)o1	95*	53	60*	-6	84*	73*	86*	84*	91*
COc1cccc(CN(C)C(=O)c2cc(COc3ccc4ncccc4c3)on2)c1	73*	57*	52*	88*	19	46	·	-2	56*	Gli antag conf=57*;SufuKO cytotox=20;Wnt3a cs=27*;GalR3 antag conf=99*;HEK-CNG parental=0
Cc1cc(OC[C@@H](O)CN2CCC(C(O)(c3ccccc3)c3ccccc3)CC2)ccc1Br	-10	·	·	·	·	·	·	·	·
COC(=O)CCC(=O)Nc1sc(C)c(C)c1C(N)=O	6	-7	-1	1	8	·	·	·	·
CCOC(=O)c1c(C)[nH]c(C(=O)OCC(=O)Nc2cc(C)ccc2OC)c1C	2	6	-6	-1	-25	·	·	·	·
O=C(CSc1nnc(SCc2cccc3ccccc23)s1)Nc1ccc(S(=O)(=O)Nc2nccs2)cc1	0	·	·	·	·	·	·	·	·
